Mac1 fbg inh = inhibitors of CD11b/CD18 adhesion to fibrinogen, primary screen, K562 cells, luminescence; Integrin beta-2 (Homo sapiens) + Integrin alpha-M (Homo sapiens), P05107+P11215; ATPlite luminescence; Mn2+ added to activate the integrin; inhibition, % at 10 µM; hit rate 0.54% among 93,000; AID 1497, 2009;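 active = primary inhibition of 50% or more at 10 µM, then 40% or more on retest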
CYP2C19 inhib = blockers of cytochrome P450 2C19 activity – biochemical, luminescence, ADME assay, primary screen. CYP2C19 Supersomes, luciferin-H EGE luminescence, 30 min. P33261. inhibition, % at 5 µM. hit rate 21% among 96,000;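 active = CYP2C19 inhibition above a set limit at 5 µM in the primary screen, cut at about 50% in these data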;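 also: plate controls were negative control wells for no effect and 2.5 mM tranylcypromine positive control for full effect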
CD11b adhes enh = enhancers of CD11b/CD18 adhesion to fibrinogen, primary screen, K562 cells, luminescence; ATPlite luminescence; activation, % at 10 µM; hit rate 0.07% among 93,000; AID 1499, 2009;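 active = 10 µM primary screen giving 50% or more activity, confirmed by 40% or more on retest at that dose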
CYP2C9 act = human CYP2C9 activators, primary screen, biochemical, luminescence; Cytochrome P450 2C9 (Homo sapiens), P11712; recombinant CYP2C9, luciferin-H conversion; active compounds read high; factor 1 = untreated enzyme, 0 = blocked; activation factor at 5 µM; hit rate 1.4% among 96,000; AID 1024, 2008;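 active = activation factor of 2 or more for CYP2C9 at a 5 µM dose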;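 also: 0 = sulfaphenazole-blocked wells and 1 = vehicle-only wells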
Target sequence (P11712 whole entry, looked up): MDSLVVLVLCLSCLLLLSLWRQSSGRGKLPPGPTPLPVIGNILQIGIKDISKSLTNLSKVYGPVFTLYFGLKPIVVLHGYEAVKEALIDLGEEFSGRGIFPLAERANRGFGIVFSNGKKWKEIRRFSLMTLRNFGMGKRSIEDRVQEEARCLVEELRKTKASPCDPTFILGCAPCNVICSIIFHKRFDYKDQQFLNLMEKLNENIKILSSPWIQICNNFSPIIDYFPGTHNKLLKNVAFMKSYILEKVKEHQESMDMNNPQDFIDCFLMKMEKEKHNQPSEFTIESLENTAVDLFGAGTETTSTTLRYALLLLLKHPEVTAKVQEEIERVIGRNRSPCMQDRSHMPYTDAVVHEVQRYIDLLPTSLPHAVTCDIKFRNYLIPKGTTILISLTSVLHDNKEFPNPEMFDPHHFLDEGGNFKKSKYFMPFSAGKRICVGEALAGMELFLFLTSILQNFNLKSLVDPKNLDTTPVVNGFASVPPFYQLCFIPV
CYP2C9 inh = blockers of cytochrome P450 2C9 activity – biochemical, luminescence, ADME assay, primary screen; P11712; CYP2C9 Supersomes, luciferin-H conversion; inhibition, % at 5 µM; hit rate 20% among 96,000;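 active = blocking of liver enzyme CYP2C9 beyond about 50% at 5 µM, limit read from the data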
CYP2C19 act = human CYP2C19 activators, primary screen, biochemical, luminescence. Cytochrome P450 2C19 (Homo sapiens), P33261. recombinant CYP2C19, luciferin-H EGE luminescence; active compounds read high; 0 = fully inhibited enzyme, 1 = untreated enzyme. activation factor at 5 µM. 96,000 tested, under 10 active;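 active = activation factor of at least 2 at 5 µM in the primary screen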;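 also: 0 = wells with 2.5 mM tranylcypromine and 1 = vehicle-only wells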
Active calls of the source: *; x = no result shown. This is a sample that favours compounds with a hit; in the whole collection about 28% have one here.

SMILES	Mac1 fbg inh	CYP2C19 inhib	CD11b adhes enh	CYP2C9 act	CYP2C9 inh	CYP2C19 act
Cc1noc(C)c1CSCC(=O)OCC(=O)NC1CCCCC1	-23	20	-3	0.9	12	0.8
COC(=O)c1ccccc1NC1=C/C(=N\S(=O)(=O)c2cccs2)c2ccccc2C1=O	38	67*	-1	0.2	83*	0.3
COC(=O)c1sccc1NC(=O)CSc1ccccc1NS(=O)(=O)c1ccc(Br)cc1	52	19	-1	0.2	80*	0.8
COc1ccccc1NC(=O)CSc1nnnn1C	-1	3	-1	0.9	6	1
COC(=O)c1ccccc1NC(=O)/C=C/c1cc(OC)c(OC)c(OC)c1	1	6	2	1	1	0.9
CCn1c(N)c(C(=O)NCCCOC)sc1=S	-7	20	0	0.8	16	0.8
COc1ccc(-c2nnn(CC#N)n2)cc1OC	-7	84*	-2	0.4	62*	0.2
O=C(O)CC(CP(=O)(c1ccccc1)c1ccccc1)C(=O)O (stereo not drawn)	2	-12	-1	1.2	-18	1.1
Cc1sc(NC(=O)Cn2nc(C(F)(F)F)cc2C)c(C(=O)OC(C)C)c1C	x	18	x	0.4	62*	0.8
O=C(Nc1ncn[nH]1)c1ccc(Cl)c(S(=O)(=O)N2CCCCCC2)c1	-11	1	-2	1	2	1
COc1cc(-c2cc(N)n(S(=O)(=O)c3ccc(F)cc3)n2)cc(OC)c1OC	-2	79*	17	0.2	82*	0.2
O=C(CN1C(=O)NC2(CCc3ccccc32)C1=O)Nc1ccc(N2CCOCC2)cc1 (stereo not drawn)	-31	-2	1	1	4	1
Cn1c(C(=O)N2CCCC2)cc2c(=O)n(C)c3ccccc3c21	-4	8	-1	0.9	7	0.9
Cn1cc(-c2nnnn2-c2ccccc2)c(=O)c2ccccc21	-3	9	2	1.2	-16	0.9
CCOc1ccc(NC(=O)CCSc2ccc(C)cc2)cc1	-17	x	3	x	x	x
COc1ccc(OCCN(C)Cc2ccccc2)cc1	-9	68*	3	1.2	-19	0.3
Cc1c(-c2ccccc2)oc2nc3c(c(=O)n(C)c(=O)n3C)n12	-12	5	-1	1	4	0.9
COc1ccc(O)c(C(=O)CC(=O)c2ccccc2)c1	21	40	-3	0.7	27	0.6
CCOc1cc(/C=C2\N=C(C)OC2=O)cc(Br)c1OCCc1ccccc1	-2	28	-3	0.3	70*	0.7
Cc1ccc(S(=O)(=O)N2CCN(C(=O)c3cc4c(C)nn(-c5ccccc5)c4s3)CC2)cc1	3	2	-4	0.6	44	1
CNc1nc(SC)nc2ccsc12	-10	37	-2	2.3*	-130	0.6
Cc1cccc2cc(COC(=O)C3CCCO3)c(=O)[nH]c12 (stereo not drawn)	-6	-11	-4	1.1	-6	1.1
CCN(CC)S(=O)(=O)c1ccc2c(c1)c(=O)c(C(=O)NCCCN(C)c1ccccc1)cn2C	11	10	6	0.4	57*	0.9
CCOc1ccccc1CN(CCc1ccc2c(c1)OCO2)Cc1ccccn1	-5	98*	19	0.4	58*	0
CN(CC(=O)NCc1cccs1)S(=O)(=O)c1cccc2cccnc12	-14	22	-2	2.4*	-138	0.8
SMILES	Mac1 fbg inh	CYP2C19 inhib	CD11b adhes enh	CYP2C9 act	CYP2C9 inh	CYP2C19 act
CCCCC(=O)N(CCOC)c1nnc(-c2ccc(OC)cc2)s1	-10	16	-3	1	1	0.8
Cn1nc(C(=O)OCCN2C(=O)c3ccccc3C2=O)c2ccccc2c1=O	2	43	-3	0.5	48	0.6
Cc1cccc(N2CCN(CC(=O)Nc3ccccc3[N+](=O)[O-])CC2)c1C	x	44	x	0.3	67*	0.6
COc1ccc(NC(=O)CCN2CCN(S(=O)(=O)c3ccc(C(C)C)cc3)CC2)cc1	8	38	1	0.3	66*	0.6
COc1cc(NS(=O)(=O)c2ccc(C)cc2)ccc1-n1cnnn1	-2	44	1	0.3	72*	0.6
CCOC(=O)CC1=C(C(=O)OCC)C(c2cccs2)C(C#N)=C(N)O1 (stereo not drawn)	4	78*	-4	0.7	28	0.2
CCCOP(=O)(OCCC)C(Nc1ccc(C(C)C)cc1)c1ccc([N+](=O)[O-])cc1 (stereo not drawn)	-7	2	-1	0.9	10	1
CCOc1ccc(-c2nnc(N3CCCCC3)c3ccccc23)cc1	x	39	x	0.6	44	0.6
Fc1ccccc1NC(=S)NCCc1ccccc1	x	80*	x	0.7	27	0.2
O=C(Nc1ccc2c(c1)OCCO2)C1CCCN1S(=O)(=O)c1ccc(Cl)cc1 (stereo not drawn)	-8	88*	-2	0	96*	0.1
COc1ccc(C2CC(=O)c3c(C)nc(N4CCN(Cc5ccccc5)CC4)nc3C2)cc1OC (stereo not drawn)	89	91*	-8	0	100*	0.1
COCCn1c(C)cc(C(=O)COC(=O)c2c(C)nn(Cc3ccccc3)c2C)c1C	-1	61*	-1	0.9	14	0.4
Cc1ccc2nc(NC(=O)CCCc3nc4ccccc4s3)sc2c1	-26	7	-1	1	2	0.9
O=S(=O)(NC12CC3CC(CC(C3)C1)C2)c1ccc(F)cc1	4	88*	-4	0.2	83*	0.1
O=C(Nc1cccc(Cl)c1)c1ccc(F)c(S(=O)(=O)NCc2cccs2)c1	104	x	-10	x	x	x
C=CCn1c(SCC(=O)N2CCc3ccccc3C2)nc2sc(C)cc2c1=O	x	63*	x	0	96*	0.4
CC(=O)N1CCN(S(=O)(=O)c2cccc(C(=O)NC3CCCc4ccccc43)c2)CC1 (stereo not drawn)	x	8	x	0.7	28	0.9
Cc1cccc(NC(=O)CC2S/C(=N/c3nccs3)N(C)C2=O)c1 (stereo not drawn)	-7	54*	-2	0.2	80*	0.5
Cc1ccc2nc(SCc3nnc(-c4cccs4)o3)[nH]c2c1	-2	43	1	0.5	51*	0.6
CC(=O)Nc1ccc(S(=O)(=O)N2CCN(CCCOc3ccccc3Cl)CC2)cc1	-10	68*	-1	0.5	48	0.3

Assay outcomes deposited in PubChem by Sanford-Burnham Center for Chemical Genomics.
